Experimental data as given in PubChem BioAssay (Tox21).
Inconclusive results are not listed. Calls of active or inactive are those of the source. Unless noted, calls follow the shape of the dose curve; as a rule, active = well fitted curve in the direction sought with a large enough effect in the repeat runs; inconclusive = weak or mixed curves; inactive = no such curve, though single readings can be large; an effect the other way counts as inactive or inconclusive.

Legend:
[1] = qHTS assay to identify small molecule antagonists of the estrogen related receptor (ERR) signaling pathway from Tox21 library - cell viability counter screen (AID 1224834); also: nearly all actives have a fitted effect of over 30% in size
Procedure, shortened: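 CellTiter-Fluor fluorescence measured; ERR cells; 17.5 h compound incubation at 37 C; 30 min reagent step.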

[2] = biological target: Luciferin 4-monooxygenase (Photinus pyralis) (UniProt P08659); assay: qHTS assay to identify small molecule inhibitors of firefly luciferase (AID 1224835); also: series mostly up to about 120 µM; nearly all actives have a fitted effect of over 25% in size
Luciferin 4-monooxygenase (Photinus pyralis), sequence (P08659 whole entry, looked up): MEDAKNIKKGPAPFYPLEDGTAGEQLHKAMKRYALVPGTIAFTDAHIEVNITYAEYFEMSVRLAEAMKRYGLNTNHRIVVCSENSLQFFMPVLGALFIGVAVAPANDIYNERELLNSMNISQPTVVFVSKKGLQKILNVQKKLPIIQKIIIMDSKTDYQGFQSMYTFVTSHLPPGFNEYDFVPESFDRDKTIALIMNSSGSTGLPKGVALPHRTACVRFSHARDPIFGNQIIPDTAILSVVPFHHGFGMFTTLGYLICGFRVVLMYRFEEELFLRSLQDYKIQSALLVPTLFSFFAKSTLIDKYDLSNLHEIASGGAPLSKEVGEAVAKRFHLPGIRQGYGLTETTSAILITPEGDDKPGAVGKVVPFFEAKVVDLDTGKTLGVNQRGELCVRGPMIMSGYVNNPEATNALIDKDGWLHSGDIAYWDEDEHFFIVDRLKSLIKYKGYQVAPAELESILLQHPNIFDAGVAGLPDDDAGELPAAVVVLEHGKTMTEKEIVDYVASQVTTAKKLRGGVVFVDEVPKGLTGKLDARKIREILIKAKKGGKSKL
Procedure, shortened: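 Inhibition of purified Photinus luciferase is measured by luminescence. Substrate levels (D-luciferin, ATP) sit at their KM values. Each compound is tested in a concentration series.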

[3] = qHTS assay to identify small molecule agonists of the constitutive androstane receptor (CAR) signaling pathway - cell viability counter screen (AID 1224836); also: series mostly up to about 92 µM; nearly all actives have a fitted effect of over 45% in size
Procedure, shortened: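 Counter screen multiplexed with the CAR reporter readout: HepG2 cells co-transfected with hCAR and the CYP2B6-2.2kb construct receive a 15-concentration compound series and 0.75 uM PK11195 (final), then CellTiter-Fluor fluorescence is read after 23 h.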

[4] = qHTS assay to identify small molecule antagonists of the constitutive androstane receptor (CAR) signaling pathway - cell viability counter screen (AID 1224837); also: series mostly up to about 92 µM; nearly all actives have a fitted effect of over 45% in size
Procedure, shortened: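 Using CellTiter-Fluor, viability is scored in HepG2 cells stably carrying hCAR and a 2.2kb CYP2B6 reporter after 23 hr compound exposure across 15 concentrations, with CITCO present at 50 nM.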

[5] = biological target: Nuclear receptor subfamily 1 group I member 3 (Homo sapiens) (UniProt Q14994); assay: qHTS assay to identify small molecule antagonists of the constitutive androstane receptor (CAR) signaling pathway (AID 1224838);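 also: HepG2 cells stably expressing hCAR with CYP2B6 luciferase reporter stimulated by CITCO; nearly all actives have a fitted effect of over 40% in size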
Nuclear receptor subfamily 1 group I member 3 (Homo sapiens), sequence (Q14994 whole entry, looked up): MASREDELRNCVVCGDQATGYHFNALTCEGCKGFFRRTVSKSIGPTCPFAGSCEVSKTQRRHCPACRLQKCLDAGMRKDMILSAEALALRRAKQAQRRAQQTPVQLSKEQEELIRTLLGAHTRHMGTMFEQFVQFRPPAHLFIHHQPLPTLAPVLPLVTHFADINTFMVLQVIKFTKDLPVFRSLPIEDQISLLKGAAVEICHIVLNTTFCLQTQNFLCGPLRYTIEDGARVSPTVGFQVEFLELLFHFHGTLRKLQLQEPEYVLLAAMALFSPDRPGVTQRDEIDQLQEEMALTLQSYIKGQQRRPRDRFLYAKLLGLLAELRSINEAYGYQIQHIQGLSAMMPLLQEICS
Procedure, shortened: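 Reporter luminescence was quantified after 24 h exposure of hCAR/CYP2B6-2.2kb double-stable HepG2 cells to compounds at 15 concentrations in the presence of 50 nM CITCO final.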

[6] = qHTS assay to identify small molecule antagonists of the estrogen related receptor signaling pathway with the pleiotropic PPARgamma coactivator (PGC) from Tox21 10K library - cell viability counter screen (AID 1224840; active = well fitted cell-killing curve with a large enough effect in the repeat runs, not every such curve was filed as active; also: nearly all actives have a fitted effect of over 40% in size)
Procedure, shortened: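 Here the PGC/ERR cells serve as a cytotoxicity control: they are exposed to compounds for 17.5 hours at 37 C, and live-cell signal is quantified using CellTiter-Fluor fluorescence.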

[7] = qHTS assay to identify small molecule antagonists of the estrogen related receptor signaling pathway with the pleiotropic PPARgamma coactivator (PGC) from Tox21 10K library (AID 1224841; call rule not given here; also: series mostly up to about 92 µM; actives are mostly falling curves and most rising ones were filed inactive; nearly all actives have a fitted effect of over 50% in size)
Procedure, shortened: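 Each well held 2,000 PGC/ERR cells, pre-incubated six hours (37 C, 5% CO2). Test substances in DMSO were added by pin tool and left for 18 h at 37 C before luciferase detection by One-Glo.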

[8] = qHTS assay to identify small molecule agonists of the estrogen related receptor signaling pathway with the pleiotropic PPARgamma coactivator (PGC) from Tox21 10K library (AID 1224842); also: nearly all actives have a fitted effect of over 15% in size; also: potency is read from the fitted curve at half-maximal effect
Procedure, shortened: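 Luminescence from One-Glo (30 min, room temperature) measured after PGC/ERR cells had 18 h at 37 C with pinned compound (23 nL in DMSO). Cells had been seeded at 2,000 per well and pre-incubated 6 h.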

[9] = biological target: Thyrotropin receptor (Homo sapiens) (UniProt P16473); assay: qHTS assay to identify small molecule agonists of the thyroid stimulating hormone receptor (TSHR) signaling pathway (AID 1224843; calls by dose curve; also: nearly all actives have a fitted effect of over 45% in size)
Thyrotropin receptor (Homo sapiens), sequence (P16473 whole entry, looked up): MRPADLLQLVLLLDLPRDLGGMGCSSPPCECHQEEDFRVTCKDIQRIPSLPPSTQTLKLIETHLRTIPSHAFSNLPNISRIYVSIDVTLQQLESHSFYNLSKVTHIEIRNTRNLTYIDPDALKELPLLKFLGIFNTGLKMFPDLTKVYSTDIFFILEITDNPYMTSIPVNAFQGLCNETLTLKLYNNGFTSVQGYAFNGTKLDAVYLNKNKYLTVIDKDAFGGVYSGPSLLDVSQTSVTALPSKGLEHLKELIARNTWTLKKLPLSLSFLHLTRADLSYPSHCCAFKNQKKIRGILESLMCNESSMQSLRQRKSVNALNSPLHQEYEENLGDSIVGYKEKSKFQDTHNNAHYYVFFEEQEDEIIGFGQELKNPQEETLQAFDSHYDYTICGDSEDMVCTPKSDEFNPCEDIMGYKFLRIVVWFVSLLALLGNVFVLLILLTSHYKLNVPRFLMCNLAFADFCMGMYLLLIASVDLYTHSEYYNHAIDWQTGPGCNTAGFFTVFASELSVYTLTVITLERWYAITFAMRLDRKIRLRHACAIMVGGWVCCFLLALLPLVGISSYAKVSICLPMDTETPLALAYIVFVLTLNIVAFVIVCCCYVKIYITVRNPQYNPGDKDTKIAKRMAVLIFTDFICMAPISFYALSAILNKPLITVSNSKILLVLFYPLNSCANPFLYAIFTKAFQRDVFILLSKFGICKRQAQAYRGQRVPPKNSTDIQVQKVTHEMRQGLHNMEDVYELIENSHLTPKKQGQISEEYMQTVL
Procedure, shortened: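 HEK293 cells stably bearing the thyrotropin receptor were plated at 800 cells/well and challenged with compound (30 min, RT). Accumulated cAMP was quantified via cAMP-d2 competing for cryptate-tagged antibody.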

[10] = biological target: Nuclear receptor subfamily 1 group I member 3 (Homo sapiens) (UniProt Q14994); assay: qHTS assay to identify small molecule agonists of the constitutive androstane receptor (CAR) signaling pathway (AID 1224839); also: series mostly up to about 92 µM; nearly all actives have a fitted effect of over 15% in size
Procedure, shortened: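 A 15-concentration quantitative screen uses HepG2 cells co-transfected stably with human CAR and CYP2B6-2.2kb reporter. Treatment lasts 24 h with 0.75 uM PK11195 final present; ONE-Glo luminescence is the signal.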
% is scaled to controls: 0 for no effect and ±100 for the full control effect.

CCCNC(C)(C)COC(=O)c1ccccc1
inactive: Potency [1] | Potency [2] | Potency [3] | Potency [4] | Potency [5] | Potency [6] | Potency [7] | Potency [8]

CC(CNC1CCCCC1)OC(=O)c1ccccc1 (centres undefined)
inactive: Potency [1] | Potency [2] | Potency [3] | Potency [4] | Potency [5] | Potency [6] | Potency [7] | Potency [8] | Potency [9]

CCOC(=O)C1CC(=O)C(=C(O)C2CC2)C(=O)C1 (centres undefined)
inactive: Potency [1] | Potency [2] | Potency [3] | Potency [4] | Potency [5] | Potency [7] | Potency [8]

CCCCCCCCOC(=O)CCCCCCCCC(=O)OCCCCCCCC
inactive: Potency [1] | Potency [2] | Potency [3] | Potency [4] | Potency [10] | Potency [7] | Potency [8]

OCCN(CCO)c1ccccc1
inactive: Potency [1] | Potency [2] | Potency [3] | Potency [4] | Potency [6]

CN(CC1(C)CCCO1)S(=O)(=O)c1ccc(Cl)c(S(N)(=O)=O)c1 (centres undefined)
inactive: Potency [1] | Potency [2] | Potency [3] | Potency [4] | Potency [6] | Potency [9]

CC(C)OC(C)C
inactive: Potency [1] | Potency [2] | Potency [3] | Potency [4] | Potency [5] | Potency [6] | Potency [7] | Potency [8] | Potency [9]

O=[N+]([O-])c1nccn1CO[C@@H](CO)[C@H](O)CO
inactive: Potency [1] | Potency [2] | Potency [3] | Potency [4] | Potency [6] | Potency [7] | Potency [8] | Potency [9]

CCCCC(=O)O[C@]1(C(=O)CO)[C@H](C)C[C@H]2[C@@H]3CCC4=CC(=O)C=C[C@]4(C)[C@@]3(F)[C@@H](O)C[C@@]21C
inactive: Potency [1] | Potency [2] | Potency [3] | Potency [4] | Potency [6] | Potency [7] | Potency [8] | Potency [9]

CCCCC1CCC(=O)O1 (centres undefined)
inactive: Potency [1] | Potency [2] | Potency [3] | Potency [4] | Potency [5] | Potency [6] | Potency [7] | Potency [8] | Potency [9]

CCC/C=C/CO
inactive: Potency [1] | Potency [2] | Potency [3] | Potency [4] | Potency [5] | Potency [6] | Potency [9]

Cc1c[nH]c(=S)[nH]c1=O
inactive: Potency [1] | Potency [2] | Potency [3] | Potency [4] | Potency [5] | Potency [6]

N#Cc1ccc(C(c2ccc(C#N)cc2)n2cncn2)cc1
inactive: Potency [1] | Potency [2] | Potency [3] | Potency [4] | Potency [6] | Potency [9]

CCC1(C)NC(=O)NC1=O (centres undefined)
inactive: Potency [1] | Potency [2] | Potency [3] | Potency [4] | Potency [6] | Potency [9]

CC(C)O
inactive: Potency [1] | Potency [2] | Potency [3] | Potency [4] | Potency [5] | Potency [6] | Potency [9]

FC(F)(F)C(F)(F)C(F)(F)C(F)(F)C(F)(F)C(F)(F)C(F)(F)C(F)(F)Br
inactive: Potency [1] | Potency [2] | Potency [3] | Potency [4] | Potency [5] | Potency [6] | Potency [7] | Potency [8] | Potency [9]

COC(=O)N[C@H](C(=O)N[C@@H](Cc1ccccc1)[C@@H](O)CN(Cc1ccc(-c2ccccn2)cc1)NC(=O)[C@@H](NC(=O)OC)C(C)(C)C)C(C)(C)C
inactive: Potency [1] | Potency [2] | Potency [3] | Potency [4] | Potency [10] | Potency [6] | Potency [9]

CC(Oc1c(Cl)cccc1Cl)C1=NCCN1 (centres undefined)
inactive: Potency [1] | Potency [2] | Potency [3] | Potency [4] | Potency [6] | Potency [8] | Potency [9]

CN(CCCN1c2ccccc2CCc2ccccc21)CC(=O)c1ccc(Cl)cc1
inactive: Potency [1] | Potency [2] | Potency [3] | Potency [4] | Potency [5] | Potency [9]

C/C(=N\O)[C@@H](C)NCC(C)(C)CN[C@H](C)/C(C)=N/O
inactive: Potency [1] | Potency [2] | Potency [3] | Potency [4] | Potency [6]

CNCCC(Oc1ccccc1OC)c1ccccc1 (centres undefined)
inactive: Potency [1] | Potency [2] | Potency [3] | Potency [4] | Potency [5] | Potency [6] | Potency [8] | Potency [9]

COC(=O)c1ccc2cc(C(=O)OC)ccc2c1
inactive: viability change, negative = cytotoxic [1] -1.01% [at 19 µM] | activity change, negative = inhibition [2] -7.06% [at 23.6 µM] | viability change, negative = cytotoxic [3] 6.04% [at 19 µM] | activity change, negative = cytotoxicity [4] -9.38% [at 19 µM] | viability change, negative = cytotoxic [6] 1.78% [at 19 µM] | activity, negative = inhibition [7] 221% [at 19 µM] | activation [9] 2.3% [at 19 µM]
active: Potency [8] 4.44 µM

CCN(CC)CC1CCCCN1CC(=O)N1c2ccccc2C(=O)Nc2cccnc21 (centres undefined)
inactive: Potency [1] | Potency [2] | Potency [3] | Potency [4] | Potency [6] | Potency [7] | Potency [8] | Potency [9]

COC(C)CCO (centres undefined)
inactive: Potency [1] | Potency [2] | Potency [3] | Potency [4] | Potency [5] | Potency [6] | Potency [9]

Oc1ccccc1F
inactive: Potency [1] | Potency [2] | Potency [3] | Potency [4] | Potency [9]

CCN[C@H]1CN(CCCOC)S(=O)(=O)c2sc(S(N)(=O)=O)cc21
inactive: Potency [1] | Potency [2] | Potency [4] | Potency [5] | Potency [10] | Potency [6] | Potency [9]

CCCCCCCCCC/C=C/C#N
inactive: Potency [1] | Potency [2] | Potency [3] | Potency [5] | Potency [10] | Potency [6] | Potency [7] | Potency [8]

CCC(=O)O[C@]1(C(=O)SCF)[C@H](C)C[C@H]2[C@@H]3C[C@H](F)C4=CC(=O)C=C[C@]4(C)[C@@]3(F)[C@@H](O)C[C@@]21C
inactive: Potency [1] | Potency [2] | Potency [4] | Potency [5] | Potency [6] | Potency [7] | Potency [9]

Cc1ccc(C=O)s1
inactive: Potency [1] | Potency [2] | Potency [3] | Potency [5] | Potency [10] | Potency [6] | Potency [7] | Potency [8]

O=C(O)[C@@H]1CSCN1
inactive: Potency [1] | Potency [2] | Potency [3] | Potency [5] | Potency [6] | Potency [9]
